# PubChem BioAssay AID1851 (National Center for Advancing Translational Sciences (NCATS), 2009)
# Where “and” joins values, the source holds several entries; their conditions need not be identical. Identical values can stand only once. The whole screen tested about 16,000 compounds, of which about 2,600 (16%) were called active. Not shown: some 20% with an inconclusive outcome. This is one part of a sample in which actives are shown more often than they occur. The call rests on the fitted dose curve; in most records, active means well fitted curve in the direction sought with a large enough effect; inconclusive means small, poorly fitted or top-dose-only effect, or effect the other way; inactive means no such curve, though single readings can be large or run the other way. Some compounds were tested as several samples or in several runs, with calls that do not always agree.
# Molecular target: Cytochrome P450 2D6 (Homo sapiens) (UniProt P10635)
# Experiment: Cytochrome panel assay with activity outcomes
# Conditions: recombinant CYP, pro-luciferin dealkylation, luminescence, p450-cyp2d6; series mostly up to 57.1 µM; activity, negative = inhibition: at the top concentration
# On the % scale 0 is the no-effect control and ±100 the full control effect.
# Chain of Cytochrome P450 2D6 (Homo sapiens) (P10635 whole entry, looked up): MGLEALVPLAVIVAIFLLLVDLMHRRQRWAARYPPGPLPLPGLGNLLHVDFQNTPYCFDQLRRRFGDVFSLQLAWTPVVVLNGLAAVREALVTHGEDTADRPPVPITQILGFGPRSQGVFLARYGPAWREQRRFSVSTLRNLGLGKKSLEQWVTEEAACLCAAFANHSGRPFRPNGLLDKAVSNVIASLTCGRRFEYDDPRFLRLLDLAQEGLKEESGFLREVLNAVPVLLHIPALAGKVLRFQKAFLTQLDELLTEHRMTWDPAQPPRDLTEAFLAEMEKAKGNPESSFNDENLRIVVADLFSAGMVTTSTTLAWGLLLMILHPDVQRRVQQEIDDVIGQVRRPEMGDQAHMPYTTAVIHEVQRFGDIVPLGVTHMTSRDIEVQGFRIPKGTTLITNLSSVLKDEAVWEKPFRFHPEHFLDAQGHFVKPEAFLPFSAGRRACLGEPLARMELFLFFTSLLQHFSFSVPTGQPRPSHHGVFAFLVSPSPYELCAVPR
SMILES,"activity, negative = inhibition",AC50
C[n+]1c(/C=C\c2ccc(O)c3ncccc23)[se]c2ccccc21,–,1 µM (active)
CCN1C[C@]2(C)CC[C@H](OC)[C@@]34[C@@H]2[C@H](OC(C)=O)[C@]2(OCO[C@@]25C[C@@H](OC)[C@@H]2C[C@@]3(O)[C@H]5[C@@H]2OC)[C@H]14,-2.5% [at 25.6 µM] (inactive),–
COC(=O)C1=CCCN(C)C1,–,inactive
CP(=O)(O)CCCN,–,inactive
CN(C(=O)Cc1ccccc1)[C@H](CN1CCCC1)c1ccccc1,–,3.16 µM (active)
CCOC(=O)c1[nH]c(C)c(C(=O)N2CCC3(CC2)OCCO3)c1C,8.23% (inactive),–
CN1C(=O)CCS(=O)(=O)[C@@H]1c1ccc(Cl)cc1,2.18% [at 25.6 µM] (inactive),–
CNCCCc1ccccc1,-18.3% (inactive),–
O=c1c(O)c(-c2cc(O)c(O)c(O)c2)oc2cc(O)cc(O)c12,-10.3% [at 25.6 µM] (inactive),–
CCCCCC[C@H]1C(=O)O[C@H](C)[C@H](NC(=O)c2cccc(NC=O)c2O)C(=O)O[C@@H](C)[C@H]1OC(=O)CC(C)C,-19.5% [at 25.6 µM] (inactive),–
COc1cc(CCN)ccc1O,-0.172% (inactive),–
Cc1nc2ccccc2cc1C[N+]12CN3CN(CN(C3)C1)C2,-2.3% [at 11.4 µM] (inactive),–
CC[C@]1(C2=NCCN2)Cc2ccccc2O1,–,12.6 µM (active)
C=C1C(O)(c2ccccc2)C2CC[N+]1(C)CC2 (configuration not stated),–,inactive
CCCN(CCC)[C@@H]1CCc2cccc(O)c2C1,–,3.16 µM (active) and inactive and 794 nM (active)
C[C@H](CCC(=O)O)[C@H]1CC[C@]2(C)[C@@H]3C(=O)C[C@H]4C(C)(C)[C@@H](O)CC[C@]4(C)[C@H]3C(=O)C[C@@]12C,-4.73% [at 11.4 µM] (inactive),–
CC[C@H](C)C(=O)O[C@@H]1[C@H](O)[C@@H]2[C@H](CN3C[C@@H](C)CC[C@@H]3[C@@]2(C)O)[C@@H]2C[C@@]34O[C@@]5(O)[C@@H](OC(=O)[C@](C)(O)CC)CC[C@@]3(C)[C@H]5[C@H](OC(C)=O)[C@@H](OC(C)=O)[C@H]4[C@]12O,9.64% [at 25.6 µM] (inactive),–
O=C(c1ccncc1)N1CCC2(CC1)CN(Cc1ccccc1)C2,–,6.31 µM (active)
COc1ccc2cc1Oc1ccc(cc1)C[C@H]1c3cc(c(OC)cc3CCN1C)Oc1c(OC)c(OC)cc3c1[C@@H](C2)N(C)CC3,-16.9% [at 11.4 µM] (inactive),–
NCC[C@H](O)C(=O)N[C@H]1C[C@@H](N)[C@@H](O[C@H]2O[C@@H](CN)[C@@H](O)[C@@H](O)[C@@H]2N)[C@@H](O[C@H]2O[C@@H](CO)[C@@H](O)[C@@H]2O)[C@@H]1O,2.47% [at 25.6 µM] (inactive),–
N[C@H](CCl)C(=O)O,4.24% (inactive),–

SMILES,"activity, negative = inhibition",AC50
O=C1CCCN1CC#CCN1CCCC1,–,inactive and 7.94 µM (active)
CC1=NN(c2ccc(S(=O)(=O)O)cc2C)C(=[OH+])[C@H]1N=Nc1cc(S(=O)(=O)O)ccc1C(=O)O.O.[Cr],-4.46% [at 11.4 µM] (inactive),–
CN(C)Cc1c[nH]c2ccccc12,–,0.158 µM (active)
N[C@@H](Cc1ccccc1)P(=O)(O)O,-3.26% [at 11.4 µM] (inactive),–
O=C(Oc1ccccc1)N1CCC[C@@]2(CCN(C(c3ccccc3)c3ccccc3)C2)C1,–,5.01 µM (active)
O=C1c2cc([N+](=O)[O-])ccc2-c2ccc3c4ccc5c6c(ccc(c7ccc1c2c73)c64)C(=O)c1cc([N+](=O)[O-])ccc1-5,-6.4% [at 11.4 µM] (inactive),–
CCN(CC)c1ncnc2c1ncn2[C@@H]1O[C@@H](COP(=O)(O)OP(=O)(O)C(Br)(Br)P(=O)(O)O)[C@H](O)[C@H]1O,–,0.631 µM (active)
O=C(CCCN1CCC(n2c(=O)[nH]c3ccccc32)CC1)c1ccc(F)cc1,–,6.31 µM (active)
CC[C@@](O)(C(=O)O)c1cc2n(c(=O)c1CO)Cc1cc3ccccc3nc1-2,10.4% [at 11.4 µM] (inactive),–
O=[N+]([O-])c1cc(-c2ccc([As](=O)(O)O)cc2)ccc1[As](=O)(O)O,14% [at 11.4 µM] (inactive),–
O=C(c1ccccc1F)c1cn(CC(=O)N2CCOCC2)c2ccccc12,-6.53% (inactive),–
C[C@H]1CC[C@@]2(NC1)O[C@@H]1C[C@@H]3[C@@H]4CC=C5C[C@@H](O)CC[C@]5(C)[C@@H]4CC[C@]3(C)[C@H]1[C@@H]2C,7.13% [at 11.4 µM] (inactive),–
CCOC(=O)c1ncn2c1CN(C)C(=O)c1cc(F)ccc1-2,-7.93% (inactive),–
Clc1cccc(N2CCNCC2)c1,–,25.1 µM (active) and 3.98 µM (active)
COc1cc2c(cc1OC)[C@@H]1C(=O)c3ccc4c(c3O[C@@H]1CO2)C=CC(C)(C)O4,–,0.0631 µM (active)
COc1ccc(C(=O)OC2C[C@H]3CC[C@@H](C2)N3C)cc1OC (some centres not stated),–,1 µM (active)
S=C(S)N1CCCC1,-6.69% (inactive),–
C[N+]1([O-])[C@H]2CC[C@H]1CC(OC(=O)[C@@H](CO)c1ccccc1)C2 (some centres not stated),17.4% [at 11.4 µM] (inactive),–
CN1CCN(c2ccc3ccccc3n2)CC1,–,inactive
CCCN(CCC)[C@H]1CCc2c(F)ccc(O)c2C1,–,631 nM (active) and 1.58 µM (active)
Nc1ccccc1O.O.O=C(O)[C@H]1[O][Sb][O][C@H]1C(=O)O,-5.13% [at 11.4 µM] (inactive),–

SMILES,"activity, negative = inhibition",AC50
COc1ccccc1N1CCNCC1,-9.83% (inactive),–
NCCCNCCSP(=O)(O)O,-2.11% (inactive),–
NCCSC(c1ccccc1)c1ccccc1,–,0.794 µM (active)
COc1ccc2c(c1)[C@]13CCCC[C@@H]1[C@H](C2)N(C)CC3,–,2.51 µM (active)
O=[N+]([O-])c1ccc(N2CCNCC2)cc1NC1CC1,-26.8% (inactive),–
CC(C)(c1ccc(OC[C@@H]2CO2)cc1)c1ccc(OC[C@H]2CO2)cc1,5.45% (inactive),–
c1ccc2c(c1)Sc1ccccc1N2C[C@H]1CN2CCC1CC2,–,0.398 µM (active)
CC(=O)O/C(=C1/C[C@H]2[C@@H]3CC=C4C[C@@H](OC(C)=O)CC[C@]4(C)[C@@H]3CC[C@]2(C)C1=O)C(F)(F)F,-5.95% [at 11.4 µM] (inactive),–
COc1cc2c(cc1OC)[C@@]13CCN4CC5=CCO[C@H](CC(=O)O)[C@@H]([C@H]1N2)[C@H]5C[C@H]43,-8.05% [at 11.4 µM] (inactive),–
O=C(CNS(=O)(=O)c1ccc(Br)s1)N1CCC2(CC1)OCCO2,-8.62% (inactive),–
O=P(Nc1c(Cl)cccc1Cl)(c1ccccc1)c1nc2c(s1)CCCC2 (configuration not stated),-6.06% (inactive),–
CC1=C(CC[C@H](C)CO)O[C@@H]2C[C@@H]3[C@H]4CC[C@H]5C[C@@H](O)CC[C@]5(C)[C@@H]4CC(=O)[C@@]3(C)[C@@H]12,-3.67% [at 11.4 µM] (inactive),–
COCCn1c(SCc2nc3sc(C(=O)OC)c(C)c3c(=O)[nH]2)nc2ccccc21,–,10 µM (active)
C[C@@]12CC[C@H](O)C[C@@H]1CC[C@@H]1[C@@H]2CC[C@@]2(C)[C@@H](C3=CC(=O)OC3)[C@H](O)C[C@]12O,17.5% [at 11.4 µM] (inactive),–
C[N+](C)(C)CC#CCN1CCCC1=O,–,inactive and 3.98 µM (active)
O=C(Nc1cccc(F)c1)N1CCCC2(CCN(C(=O)Oc3ccccc3)CC2)C1,-12.6% (inactive),–
NC(N)=Nc1ccc2[nH]c3c(c2c1)C[C@]1(O)[C@@H]2Cc4ccc(O)c5c4[C@]1(CCN2CC1CC1)[C@@H]3O5,8.91% (inactive),–
CC1=C2C(=O)[C@@H]3[C@@H](CC=C4C[C@@H](O)CC[C@@]43C)[C@H]2CC[C@@]12O[C@H]1C[C@H](C)CN[C@H]1[C@@H]2C,9.41% [at 11.4 µM] (inactive),–
CCCCN1C(=O)/C(=C\c2ccco2)C(=O)N(CCc2ccccc2)C1=O,8.02% (inactive),–
Nc1nc(N)c(N=Nc2ccc([As](=O)(O)O)c(O)c2)c(N)n1,12.7% [at 11.4 µM] (inactive),–
Cc1ccc(C(=O)C2C(=O)c3ccccc3C2=O)cc1,–,inactive

SMILES,"activity, negative = inhibition",AC50
CO[C@H]1[C@H](O)[C@H](O[C@@H]2[C@H](Oc3cccc4c(O)c5c(=O)oc6ccc(C)c7c(=O)oc(c34)c5c67)O[C@@H](C)[C@H](O)[C@H]2O)O[C@@H](C)[C@@H]1O,19.6% [at 11.4 µM] (inactive),–
C[C@@H]1[C@@H](C)N1C[C@H](O)Cn1ccnc1[N+](=O)[O-] (some centres not stated),4.54% [at 11.4 µM] (inactive),–
C[C@@]12CC[C@@H]3[C@H](CCC4=CC(=O)CC[C@]43C)[C@@H]1CC[C@@H]2C(=O)COS(=O)(=O)c1ccc(Br)cc1,3.29% [at 11.4 µM] (inactive),–
Clc1ccc(C2=CCC[C@H]3CC[C@@H]2N3)cn1,-1.47% (inactive),–
CCn1c(O)c(C(c2ccccn2)c2c(O)n(CC)c(=S)[nH]c2=O)c(=O)[nH]c1=S,2.86% (inactive),–
N[C@@H](Cn1ccc(=O)n(Cc2ccc(C(=O)O)cc2)c1=O)C(=O)O,9.46% (inactive),–
O=C(O)[C@H]1[C@H](C(=O)O)[C@H]2CC[C@@H]1O2,2.98% (inactive),–
O=S(=O)(c1ccccc1)N1CCCCC1c1cccnc1 (configuration not stated),-14.3% (inactive),–
CN(CCc1ccc(Cl)c(Cl)c1)[C@H]1CCCC[C@H]1N1CCCC1,–,0.00631 µM (active)
Cc1o[nH]c(=O)c1C[C@@H](N)C(=O)O,2.96% (inactive),–
CCOP(=O)(CN(CC)CCNP(=O)(OCC)OCC)OCC,7.73% (inactive),–
N[C@@H]1C=CC=C(C(=O)O)C1,1.21% (inactive),–
CCC1=C(C[C@H]2NCCc3cc(OC)c(OC)cc32)C[C@H]2c3ccccc3CCN2C1,–,0.316 µM (active)
CCOC(=O)C1Cc2c([nH]c3ccccc23)CN1 (configuration not stated),–,12.6 µM (active)
O=C1N[C@@]2(CN3CCC2CC3)C(=O)N1CN(Cc1ccccc1)c1ccccc1,2.51% [at 11.4 µM] (inactive),–
CC[C@]1(OC(=O)CN)C(=O)OCc2c1cc1n(c2=O)Cc2cc3ccccc3nc2-1,-0.998% [at 11.4 µM] (inactive),–
C[C@]12CC[C@@H]3[C@H](CCC4=CC(=O)CC[C@]43C)[C@]1(O)CC[C@@]2(O)C(=O)CO,16.3% [at 11.4 µM] (inactive),–
CCCN(CCC)CCc1cccc2c1CC(=O)N2,–,3.16 µM (active)
O=C(Oc1ccccc1)N1CCC2(CCN(Cc3ccncc3)CC2)CC1,-7.62% (inactive),–
